What all share (assay): log2 fold change, soluble protein after heating vs DMSO (PISA); higher = thermal stabilisation; K562 cells, 10 uM, 30 min; active = over 0.2 and 3.5 SD of the protein, either way, in both replicates (recomputed)
Compound in one test: CON(C)C(=O)N1N=C(c2cc(F)ccc2F)S[C@@]1(CCCN)c1ccccc1 [filanesib]
Put shortly:
(§1)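 Aliquots of K562 cells (2×10^6 cells/mL) treated with 10 μM compound for 30 min were heated for 3 min over 48°C-58°C. After pooling and extraction in PBS with 0.5% NP-40 at 4°C, soluble protein from a 21,000xg, 90 min spin was quantified by TMTpro 16plex LC-MS/MS with channel sums equalised. Thermal stability is expressed against control samples, from duplicates, as a log2 fold change.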

Compound in another test: CO[C@H]1C[C@@H]2CC[C@@H](C)[C@@](O)(O2)C(=O)C(=O)N2CCCC[C@H]2C(=O)O[C@H]([C@H](C)C[C@@H]2CC[C@H](n3cnnn3)[C@H](OC)C2)CC(=O)[C@H](C)/C=C(\C)[C@@H](O)[C@@H](OC)C(=O)[C@H](C)C[C@H](C)/C=C/C=C/C=C/1C [zotarolimus]
Put shortly: as §1

Compound in another test: COc1cc(C(=O)O)ccc1NC(=O)[C@@H]1N[C@@H](CC(C)(C)C)[C@](C#N)(c2ccc(Cl)cc2F)[C@H]1c1cccc(Cl)c1F [idasanutlin]
Put shortly: as §1

Compound in another test: COc1cc(Nc2ncc3c(n2)-c2ccc(Cl)cc2C(c2c(F)cccc2OC)=NC3)ccc1C(=O)O [alisertib]
Put shortly:
as §1

Compound in test [1]: COc1cc2nc(-c3cc(F)ccc3O)nc(N[C@@H]3CNC[C@H]3C(C)(C)O)c2cc1OC
A digest of the protocol: as §1

Compound in a further test: COc1cc2ncnc(Nc3ccc(F)c(Cl)c3)c2cc1OCCCN1CCOCC1 [gefitinib]
Put shortly: as §1

Compound in test [2]: COc1cccc2cc(-c3nc([C@H]4CC[C@H](C(=O)O)CC4)n4ncnc(N)c34)[nH]c12
A digest of the protocol: as §1

Compound in the next test: CS(=O)(=O)CCNCc1ccc(-c2ccc3ncnc(Nc4ccc(OCc5cccc(F)c5)c(Cl)c4)c3c2)o1 [lapatinib]
Put shortly:
as §1

Compound in a further test: CS(=O)(=O)N1CCN(Cc2cc3nc(-c4cccc5[nH]ncc45)nc(N4CCOCC4)c3s2)CC1 [pictilisib]
Put shortly: as §1

Compound in test [3]: COC1=CC=C(C=C1)CN2C=CC3=C2C=C(C=C3)C(=O)NO
Put shortly: as §1

The results in this text go back to the supplement of paper PMC10849652.

Of roughly 7,900 targets only a part is listed; those with a hit were picked by preference. About 0.6% of all pairs of compound and target were hits. A number with no mark means an inactive call.

Sequence of UniProt Q96GV9 (Q96GV9 whole entry, looked up): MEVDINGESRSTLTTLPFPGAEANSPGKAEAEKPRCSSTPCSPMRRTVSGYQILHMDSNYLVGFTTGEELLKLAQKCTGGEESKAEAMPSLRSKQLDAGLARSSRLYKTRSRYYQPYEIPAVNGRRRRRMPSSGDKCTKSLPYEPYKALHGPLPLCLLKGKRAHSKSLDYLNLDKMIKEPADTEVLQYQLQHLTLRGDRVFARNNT
Sequence of UniProt Q14677 (Q14677 whole entry, looked up): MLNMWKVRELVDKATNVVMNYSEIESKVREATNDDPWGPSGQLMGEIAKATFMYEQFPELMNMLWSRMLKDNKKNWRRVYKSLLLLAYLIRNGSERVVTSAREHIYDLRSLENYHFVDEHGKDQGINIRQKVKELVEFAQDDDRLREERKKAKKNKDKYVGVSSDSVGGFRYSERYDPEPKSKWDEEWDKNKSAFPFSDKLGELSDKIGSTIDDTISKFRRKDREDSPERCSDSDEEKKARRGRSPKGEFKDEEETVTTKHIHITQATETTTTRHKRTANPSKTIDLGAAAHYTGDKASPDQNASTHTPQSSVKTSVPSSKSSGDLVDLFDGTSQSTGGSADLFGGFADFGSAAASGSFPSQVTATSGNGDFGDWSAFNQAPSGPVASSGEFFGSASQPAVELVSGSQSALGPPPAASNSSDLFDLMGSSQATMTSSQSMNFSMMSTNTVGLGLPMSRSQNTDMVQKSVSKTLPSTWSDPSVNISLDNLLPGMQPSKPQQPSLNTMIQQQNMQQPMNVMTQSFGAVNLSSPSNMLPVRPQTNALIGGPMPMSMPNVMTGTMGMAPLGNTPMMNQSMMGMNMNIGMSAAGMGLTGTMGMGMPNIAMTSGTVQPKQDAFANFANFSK
Sequence of UniProt Q5T655 (Q5T655 whole entry, looked up): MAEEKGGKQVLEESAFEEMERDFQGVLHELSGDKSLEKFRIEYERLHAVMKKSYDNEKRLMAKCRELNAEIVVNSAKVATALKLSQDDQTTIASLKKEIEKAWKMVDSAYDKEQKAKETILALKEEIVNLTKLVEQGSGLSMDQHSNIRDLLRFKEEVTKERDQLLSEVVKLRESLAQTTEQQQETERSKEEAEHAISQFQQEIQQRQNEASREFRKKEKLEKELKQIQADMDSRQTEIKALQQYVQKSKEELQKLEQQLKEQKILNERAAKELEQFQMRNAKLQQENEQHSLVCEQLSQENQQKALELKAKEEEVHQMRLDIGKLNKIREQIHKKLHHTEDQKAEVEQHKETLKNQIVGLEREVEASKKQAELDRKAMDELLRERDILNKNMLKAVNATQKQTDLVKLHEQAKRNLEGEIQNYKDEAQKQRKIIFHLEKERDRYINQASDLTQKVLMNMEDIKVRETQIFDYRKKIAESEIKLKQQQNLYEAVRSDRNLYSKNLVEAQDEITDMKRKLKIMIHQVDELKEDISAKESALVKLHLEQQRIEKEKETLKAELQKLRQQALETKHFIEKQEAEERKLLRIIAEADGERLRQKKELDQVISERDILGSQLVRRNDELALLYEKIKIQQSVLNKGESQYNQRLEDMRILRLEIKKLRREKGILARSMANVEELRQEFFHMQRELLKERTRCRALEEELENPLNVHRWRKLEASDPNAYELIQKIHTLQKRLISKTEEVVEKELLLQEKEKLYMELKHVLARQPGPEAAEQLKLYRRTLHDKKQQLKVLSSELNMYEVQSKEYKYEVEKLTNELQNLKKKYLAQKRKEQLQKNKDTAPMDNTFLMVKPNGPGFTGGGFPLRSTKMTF
Sequence of UniProt Q9UBY8 (Q9UBY8 whole entry, looked up): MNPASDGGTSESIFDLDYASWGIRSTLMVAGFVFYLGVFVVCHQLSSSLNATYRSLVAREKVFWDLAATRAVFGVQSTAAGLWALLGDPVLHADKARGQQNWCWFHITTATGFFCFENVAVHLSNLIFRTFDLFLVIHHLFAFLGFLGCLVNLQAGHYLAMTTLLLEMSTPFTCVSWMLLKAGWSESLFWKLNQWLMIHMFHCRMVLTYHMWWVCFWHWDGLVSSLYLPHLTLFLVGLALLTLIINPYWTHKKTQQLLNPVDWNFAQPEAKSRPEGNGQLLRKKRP
Sequence of UniProt Q13286 (Q13286 whole entry, looked up): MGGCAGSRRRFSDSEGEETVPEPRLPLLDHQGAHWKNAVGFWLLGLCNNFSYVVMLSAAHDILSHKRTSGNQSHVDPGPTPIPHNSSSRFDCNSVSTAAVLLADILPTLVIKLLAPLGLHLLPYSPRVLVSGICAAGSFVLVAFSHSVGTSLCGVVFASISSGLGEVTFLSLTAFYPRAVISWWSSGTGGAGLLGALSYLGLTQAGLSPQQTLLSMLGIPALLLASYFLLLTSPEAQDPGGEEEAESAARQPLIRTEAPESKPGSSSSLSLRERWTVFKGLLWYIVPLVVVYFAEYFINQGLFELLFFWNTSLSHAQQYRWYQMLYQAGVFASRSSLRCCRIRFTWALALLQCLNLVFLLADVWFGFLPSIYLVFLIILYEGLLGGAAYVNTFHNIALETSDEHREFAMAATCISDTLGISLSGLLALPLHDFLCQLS
Sequence of UniProt Q9BWU1 (Q9BWU1 whole entry, looked up): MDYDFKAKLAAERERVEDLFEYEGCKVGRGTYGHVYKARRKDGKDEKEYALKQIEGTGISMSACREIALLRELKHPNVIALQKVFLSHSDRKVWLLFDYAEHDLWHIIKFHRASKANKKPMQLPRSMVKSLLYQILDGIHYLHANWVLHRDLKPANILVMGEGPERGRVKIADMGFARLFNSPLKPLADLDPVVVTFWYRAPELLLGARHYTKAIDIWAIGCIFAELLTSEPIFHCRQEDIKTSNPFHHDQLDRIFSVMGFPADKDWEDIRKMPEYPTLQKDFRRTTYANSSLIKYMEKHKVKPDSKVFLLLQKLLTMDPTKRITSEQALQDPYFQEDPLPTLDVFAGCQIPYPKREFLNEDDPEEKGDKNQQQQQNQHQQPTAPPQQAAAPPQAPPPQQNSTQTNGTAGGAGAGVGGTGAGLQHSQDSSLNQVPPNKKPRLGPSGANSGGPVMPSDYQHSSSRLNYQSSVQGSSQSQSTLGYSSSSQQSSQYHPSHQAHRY
Sequence of UniProt Q70SY1 (Q70SY1 whole entry, looked up): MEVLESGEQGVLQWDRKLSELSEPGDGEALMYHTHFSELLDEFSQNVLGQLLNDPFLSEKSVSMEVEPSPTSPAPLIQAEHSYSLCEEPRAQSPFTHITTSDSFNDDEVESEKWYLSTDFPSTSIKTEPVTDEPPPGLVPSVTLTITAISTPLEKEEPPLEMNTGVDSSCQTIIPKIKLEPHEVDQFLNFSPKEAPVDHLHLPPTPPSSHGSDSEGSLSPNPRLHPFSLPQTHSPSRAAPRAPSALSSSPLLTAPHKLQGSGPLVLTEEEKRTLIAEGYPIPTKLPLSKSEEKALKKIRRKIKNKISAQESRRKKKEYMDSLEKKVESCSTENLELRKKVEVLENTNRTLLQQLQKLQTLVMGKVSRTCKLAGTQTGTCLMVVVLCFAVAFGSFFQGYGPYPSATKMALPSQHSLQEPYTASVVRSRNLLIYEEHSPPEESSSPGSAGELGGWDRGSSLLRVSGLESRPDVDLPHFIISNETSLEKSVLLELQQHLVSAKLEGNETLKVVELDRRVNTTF
Sequence of UniProt P48729 (P48729 whole entry, looked up): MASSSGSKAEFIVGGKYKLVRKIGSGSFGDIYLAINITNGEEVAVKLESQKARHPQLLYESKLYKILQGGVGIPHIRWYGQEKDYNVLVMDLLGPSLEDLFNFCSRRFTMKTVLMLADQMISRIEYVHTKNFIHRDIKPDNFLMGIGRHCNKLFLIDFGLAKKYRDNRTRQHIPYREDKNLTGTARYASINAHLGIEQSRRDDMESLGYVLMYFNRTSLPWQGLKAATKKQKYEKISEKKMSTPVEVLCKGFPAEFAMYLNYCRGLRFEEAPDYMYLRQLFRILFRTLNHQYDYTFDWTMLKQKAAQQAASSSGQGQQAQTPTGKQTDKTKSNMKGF
Sequence of UniProt Q92828 (Q92828 whole entry, looked up): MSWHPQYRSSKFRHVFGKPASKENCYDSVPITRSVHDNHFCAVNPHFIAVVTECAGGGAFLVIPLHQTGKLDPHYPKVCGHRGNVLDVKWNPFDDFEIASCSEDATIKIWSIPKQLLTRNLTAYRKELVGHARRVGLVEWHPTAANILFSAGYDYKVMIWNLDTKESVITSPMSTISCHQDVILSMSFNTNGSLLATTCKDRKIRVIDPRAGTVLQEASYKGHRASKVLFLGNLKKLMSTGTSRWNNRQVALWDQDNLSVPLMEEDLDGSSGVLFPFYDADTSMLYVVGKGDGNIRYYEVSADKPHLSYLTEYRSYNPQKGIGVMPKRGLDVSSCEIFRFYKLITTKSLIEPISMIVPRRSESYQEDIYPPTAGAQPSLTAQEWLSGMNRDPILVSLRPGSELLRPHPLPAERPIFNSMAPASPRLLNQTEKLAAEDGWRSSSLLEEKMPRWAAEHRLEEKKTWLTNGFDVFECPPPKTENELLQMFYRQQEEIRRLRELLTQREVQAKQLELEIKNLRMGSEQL
Sequence of UniProt P34810 (P34810 whole entry, looked up): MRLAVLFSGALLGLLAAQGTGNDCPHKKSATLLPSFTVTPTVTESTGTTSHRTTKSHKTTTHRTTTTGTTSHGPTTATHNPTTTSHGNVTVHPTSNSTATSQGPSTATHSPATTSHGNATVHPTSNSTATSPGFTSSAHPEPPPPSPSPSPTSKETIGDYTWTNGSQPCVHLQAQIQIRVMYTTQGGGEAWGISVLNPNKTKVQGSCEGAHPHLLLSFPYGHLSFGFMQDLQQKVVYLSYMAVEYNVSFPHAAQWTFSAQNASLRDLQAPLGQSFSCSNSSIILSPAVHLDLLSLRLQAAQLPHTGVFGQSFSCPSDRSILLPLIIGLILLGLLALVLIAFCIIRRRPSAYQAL
Sequence of UniProt P33552 (P33552 whole entry, looked up): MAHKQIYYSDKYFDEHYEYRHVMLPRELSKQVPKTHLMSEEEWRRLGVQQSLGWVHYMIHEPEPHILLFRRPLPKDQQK

For CORO2A (UniProt Q92828), the log2 fold change was -0.035 with filanesib; -0.049 with zotarolimus; -0.071 with idasanutlin; 0.035 with alisertib; -0.057 in test [1]; -0.097 in the test with gefitinib. Besides, the log2 fold change in [2] is -0.02; with lapatinib, -0.011; with pictilisib, -0.11.

CFAP58 (UniProt Q5T655): the log2 fold change with alisertib is -0.156; in test [1], 0; in test [2], 0.032; in the test with lapatinib it was 0.001; with pictilisib, 0.122.

In the case of C5orf30 (UniProt Q96GV9), the log2 fold change with idasanutlin is 0.022; in test [1], -0.094; in the test with lapatinib, -0.21.

Consider CLCN5 isoform 2 (UniProt P51795), for which the log2 fold change in test [3] was -0.011; in the test with zotarolimus, -0.004; with gefitinib, 0.011.

For the target COMMD3-BMI1 (UniProt R4GMX3), the log2 fold change with filanesib is -0.08; in the test with zotarolimus it was -0.12; with idasanutlin it was 0.093; in [1] it was 0.519 (active); with gefitinib, -0.029; with lapatinib, -0.445. Also, the log2 fold change with pictilisib is 0.135.

CCNDBP1 (UniProt O95273): the log2 fold change is 0.016 in the test with filanesib; -0.102 in the test with zotarolimus; 0.063 in the test with idasanutlin; -0.012 with alisertib; -0.33 (active) with gefitinib; 0.125 in test [2]. The log2 fold change with pictilisib is 0.009.

With CD68 (UniProt P34810), the log2 fold change was 0.05 in the test with filanesib, -0.126 in the test with alisertib and -0.025 in [2].

For CAD (UniProt H7BZB3), the log2 fold change in the test with idasanutlin was -0.006.

For CHPT1 (UniProt Q8WUD6), the log2 fold change in the test with filanesib is -0.345; with zotarolimus it was -0.017; with idasanutlin, -0.018; with alisertib, -0.136; in [1] it was -0.009; in the test with gefitinib, 0.013. For the same target, the log2 fold change is -0.015 in test [2], 0.159 in the test with lapatinib and -0.096 in the test with pictilisib.

For CLN3 (UniProt Q13286), the log2 fold change in test [3] is 0.008; with zotarolimus, -0.1; with alisertib it was 0; in [1] it was 0.08; in the test with gefitinib it was -0.028; in test [2], 0.139. In the test with lapatinib, the log2 fold change is -0.059.

With CPNE5 (UniProt Q9HCH3), the log2 fold change with zotarolimus was -0.102.

With CCNL1 (UniProt Q9UK58), the values for the log2 fold change (in the test with alisertib; in [2]) were 0.119 and 0.167, respectively.

Take CD84 (UniProt Q9UIB8): the results for the log2 fold change in the test with filanesib, with zotarolimus and in the test with idasanutlin were -0.009, -0.194 and -0.082, respectively.

Take CNOT4 isoform 9 (UniProt O95628): the log2 fold change in test [3] was -0.018; in the test with zotarolimus it was -0.373 (active); with idasanutlin, -0.334 (active); with alisertib, 0.018; in test [1], 0.106; with gefitinib, 0.053. Also, the log2 fold change in test [2] was 0.019; with lapatinib, -0.083; with pictilisib, 0.045.

Take CKS2 (UniProt P33552): the log2 fold change with idasanutlin was 0.193; with alisertib, -0.029; in test [1], 0.184; with gefitinib, 0.093; in test [2], 0.14; with lapatinib, -0.036. Besides, in the test with pictilisib, the log2 fold change was -0.666.

Regarding CDK19 (UniProt Q9BWU1), the log2 fold change in the test with filanesib was 0.154; with zotarolimus, -0.069; with idasanutlin, -0.161; in the test with alisertib, 0.234; in test [1], 0.138; with gefitinib, -0.095. For the same target, the log2 fold change in test [2] is -0.045; with lapatinib, -0.192; with pictilisib, 0.073.

As for CLN8 (UniProt Q9UBY8), the log2 fold change is 0.068 in the test with filanesib; 0.13 in the test with zotarolimus; -0.145 with idasanutlin; 0.04 in the test with alisertib; -0.019 in test [1]; 0.075 with gefitinib. Moreover, the log2 fold change was -0.015 in [2] and 0.012 with lapatinib.

For the target CEMIP2 (UniProt Q9UHN6), the log2 fold change in [3] is -0.018; with zotarolimus it was 0.008; with idasanutlin it was 0.021; with alisertib, 0.202; in test [1] it was 0.121; in the test with gefitinib, 0.072. Besides, the log2 fold change was 0.135 in test [2], 0.026 in the test with lapatinib and 0.097 with pictilisib.

With CREB3L2 (UniProt Q70SY1), the log2 fold change in test [3] was 0.584; with zotarolimus, 0.042; with idasanutlin it was 0.045; in the test with alisertib it was -0.022; with gefitinib, -0.154; in [2], 0.176.

As to CCNT2 (UniProt O60583), the log2 fold change is 0.102 with filanesib; 0.143 in the test with idasanutlin; 0.039 with alisertib; -0.291 in test [1]; 0.163 with gefitinib; -0.131 in test [2]. In addition, the log2 fold change with lapatinib was 0.085; with pictilisib, 0.121.

Turning to CLINT1 (UniProt Q14677), the log2 fold change in [3] was -0.371; in the test with zotarolimus, 0.263; in the test with idasanutlin it was -0.012; with alisertib it was -0.137; with gefitinib, 0.077; in test [2], -0.055.

For CSNK1A1 isoform 3 (UniProt P48729), the values for the log2 fold change (in test [1]; in [2]; with lapatinib) were -0.006, 0.091 and 0.129, respectively.

With CNN3 (UniProt Q15417), the log2 fold change with filanesib was -0.006; in the test with zotarolimus, 0.005; in the test with idasanutlin, -0.04; with alisertib it was -0.031; in test [1], 0.111; in the test with gefitinib, 0.026. The log2 fold change in test [2] was -0.026; in the test with lapatinib it was -0.032; with pictilisib, 0.04.

Take CCDC187, A0A1W2PQX5: the values for the log2 fold change in the test with idasanutlin, with gefitinib and with pictilisib were -0.051, -0.312 and 0.191, respectively.

Take CASK (UniProt O14936): the log2 fold change was 0.046 in test [3] and -0.031 with idasanutlin.

As for CLPTM1L (UniProt G5E9Z2), the log2 fold change with filanesib was -0.235; with zotarolimus, -0.101; in the test with idasanutlin, -0.446; in the test with alisertib it was -0.199; with gefitinib, -0.142; in [2], 0.099.
